In paper PMC6212790, “How bacterial xenogeneic silencer rok distinguishes foreign from self DNA in its resident genome”:
The full ranking holds about 33,000 sequences; the median of “e-score” is about -0.038, and the highest 2% start at about 0.33. The list comes from a sample in which the highest values are over-represented; it also holds similar and randomly drawn sequences.

target: T1, GST-Rok-C97-191 (Bacillus subtilis subsp. subtilis str. …, UniProt O34857 97-191); assay: protein binding microarray; Rok is a gene silencer of Bacillus subtilis; high values mean tight binding; conditions: protein: recombinant; tags: GST (pTH5325, pDEST15-Magic modified); dsDNA, one strand shown
T1 sequence: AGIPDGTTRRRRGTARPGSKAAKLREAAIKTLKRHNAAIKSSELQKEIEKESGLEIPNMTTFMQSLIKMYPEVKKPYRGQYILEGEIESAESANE
Procedure, shortened: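 Each has a 25-mer constant primer and a 35-mer variable part from a de Bruijn sequence of order 10, covering every non-palindromic 8-mer at least 32 times (palindromic 16). Preference for each 8-mer is given as a rank-based, unitless enrichment score (E-score). Its range runs from 0.5 (most favored) to −0.5 (most disfavored).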

Row | Sequence | binding signal [E-score]
1 | CACGATCA | -0.0988
2 | AGTCGTAC | 0.108
3 | GACCATAA | 0.0376
4 | AGTGATGA | 0.024
5 | GATAAGCA | 0.0731
6 | GTAATGTA | 0.339
7 | CTTCATTA | 0.0438
8 | GAACGTCA | -0.14
9 | AAAAAATA | 0.323
10 | AATAGTCG | -0.0896
11 | GTCTACTA | 0.29
12 | CCTAGTTA | 0.168
13 | GCTCGCAA | -0.145
14 | ATGTTTAC | 0.00161
15 | TGCCAACA | 0.0271
16 | CCTTCTAC | 0.235
17 | CCTTTCTA | 0.108
18 | AATGGTAT | 0.328
19 | CGAGAAGA | -0.0403
20 | ACTAATAT | 0.342
21 | CTTTGCGC | -0.101
22 | CAAAGTAG | 0.194
23 | CACGTATA | 0.228
24 | ATTCATCA | 0.0772
25 | AAAGTGAC | -0.0335

Row | Sequence | binding signal [E-score]
26 | AACAGAGG | -0.0648
27 | ACTACAAG | 0.137
28 | GATGTACA | 0.29
29 | GATTTGTA | 0.176
30 | ACATAGTA | 0.298
31 | AGTACAAG | 0.247
32 | AATTGCGG | 0.0377
33 | ATATATGG | 0.279
34 | CGCTGCAA | -0.0879
35 | CGTCCTTA | 0.175
36 | CATACAAA | 0.219
37 | ATTTCTGG | 0.0299
38 | ATCTAGTA | 0.31
39 | CGATACAC | 0.155
40 | CCATGTAC | 0.185
41 | AGTAATAC | 0.274
42 | ATTCGCGG | -0.0504
43 | AGCTACAA | 0.209
44 | AAATAGGT | 0.314
45 | GGAATGGA | -0.114
46 | CGGTCGTA | 0.261
47 | AATTTACG | 0.338
48 | CGTAGCTA | 0.289
49 | ACCCACTG | -0.0641
50 | ACGCACCA | -0.186

Row | Sequence | binding signal [E-score]
51 | GTAACCAA | 0.000641
52 | GTGGCAAA | 0.0701
53 | GAATATTA | 0.2
54 | AGTACTTG | 0.296
55 | AAGCTGAT | -0.0275
56 | AGAATTAC | 0.217
57 | CCCGAAAC | -0.179
58 | AAATAGCA | 0.0458
59 | TAAATCTA | 0.364
60 | TCGTAGAA | 0.236
61 | GACTAGTC | 0.0585
62 | ACTAGATG | 0.317
63 | ATAGTAAG | 0.278
64 | AAATCTGC | -0.0413
65 | AAAATATC | 0.186
66 | AAAATACA | 0.32
67 | GACCGGAA | -0.0227
68 | GGAGGAAC | -0.069
69 | AAGAATCT | 0.0962
70 | ATTTATAG | 0.358
71 | TACAACTA | 0.338
72 | GGACTAAA | 0.0947
73 | ACGCTCAC | -0.0887
74 | ATGTGCCA | -0.163
75 | AAAAGGGC | -0.186

Row | Sequence | binding signal [E-score]
76 | ATGAACTC | -0.191
77 | AATTACAA | 0.251
78 | ATACTATG | 0.254
79 | CGTGGTCA | -0.0431
80 | AAATTACC | 0.365
81 | AGTAAAGA | 0.0717
82 | ACTTTCGC | 0.0461
83 | CTGGCCCC | -0.197
84 | CCGCAAAA | -0.142
85 | ATGACCTG | -0.0486
86 | CATTTATC | 0.218
87 | CCATATTA | 0.121
88 | AATGTCGC | 0.0115
89 | GATAAAAA | 0.234
90 | AATATTTA | 0.311
91 | TATAAAGA | -0.131
92 | AGGTAGTG | -0.0194
93 | GAAAGAAC | 0.0785
94 | AACTATAC | 0.253
95 | CTAGTTCA | 0.0257
96 | TAATATTA | 0.287
97 | AAAACTGC | -0.0367
98 | ATATAGAC | -0.00572
99 | CGTCGCTC | -0.161
100 | ACTATCGA | 0.348

Row | Sequence | binding signal [E-score]
101 | ACATCCTG | -0.137
102 | TAATTACA | 0.396
103 | ACGGTCCT | -0.132
104 | CCTATTAG | 0.16
105 | AGTAAAAG | 0.267
106 | AGAGAATG | 0.0921
107 | AGTTTGTA | 0.367
108 | CCAGTTGA | -0.091
109 | CGCCGTTC | -0.164
110 | CAACCCTG | -0.104
111 | CAGCTAAA | 0.0943
112 | ACTCATCT | -0.0629
113 | GAACGTTC | 0.053
114 | CTAAGTAA | 0.266
115 | AGTTAAAC | 0.0755
116 | ACAATATA | 0.354
117 | ATGTAATA | 0.32
118 | CATGGTTA | 0.0882
119 | ACATGCTA | 0.33
120 | GGGTAAAA | 0.206
121 | CAAGCTGC | -0.171
122 | CTACCACA | 0.343
123 | AAAATCTA | 0.339
124 | GAACTAGA | 0.335
125 | CAACTACG | 0.113

Row | Sequence | binding signal [E-score]
126 | GAAGAGGA | -0.151
127 | CAATGTAC | 0.204
128 | GCTAATTA | 0.289
129 | ATAGGTAC | 0.257
130 | ACCTACTG | 0.238
131 | CTCGGAGC | 0.0375
132 | AACATCAT | 0.00751
133 | ACACGTGT | 0.00499
134 | AAATTCTA | 0.379
135 | GGTATAGA | 0.221
136 | ACAAGCAC | 0.019
137 | CAATCTAC | 0.395
138 | GAAAGATA | 0.329
139 | CTACTGTA | 0.384
140 | CAGCCTTA | -0.151
141 | AATATAGC | 0.349
142 | CAATTTAC | 0.357
143 | TACCGGAA | -0.0058
144 | CCTAATCA | 0.011
145 | GCGTGAGA | -0.00817
146 | CATATATC | 0.279
147 | TCAATTAA | 0.161
148 | GTCATCAA | -0.132
149 | GGCTAGAA | -0.162
150 | AAGTAGAA | 0.363

Row | Sequence | binding signal [E-score]
151 | GTAATAGA | 0.284
152 | CGACTGAA | -0.021
153 | TAGATATA | 0.359
154 | CTACTATA | 0.371
155 | AATTACCA | 0.33
156 | GCATCAAC | 0.0173
157 | GAATATTC | 0.339
158 | GTAGTGCA | 0.015
159 | CCCAGCAG | -0.112
160 | GGTAGTCA | 0.192
161 | ATAGTTAA | 0.327
162 | ATAGTTGC | 0.306
163 | ACGTATAT | 0.373
164 | GATATATA | 0.358
165 | CAAAACTC | 0.162
166 | CCTTATAA | 0.0808
167 | GGCATTCA | -0.0675
168 | TAGTGGGA | 0.119
169 | CGAGTGTC | -0.0337
170 | ACAGTTGA | 0.152
171 | AGTAAAAA | 0.341
172 | TGTAAAAA | 0.34
